Screening results from PubChem.
BJeLR viability: BJeLR cell viability loss; BJeLR (HRASV12) viability, CellTiter-Glo ATP luminescence, 48 h; inhibition, % (no concentration beside the values); actives 0.17% (n = 300,000); AID 1554; in the data active = inhibition above about 50%; inconclusive = no clear call, values can overlap the other calls
PrPC TRFRET: inhibitors of human cell surface prion protein PrPC; P04156; TR-FRET read-out; inhibition, % at 13.8 µM; actives 0.43% (n = 370,000); AID 720596; in the data active = inhibition above about 24%; note: 0% = median of the test wells and 100% = reference compound wells
RecA intein inh: inhibitors of M. tuberculosis RecA intein splicing; P9WHJ3; cell-free RecA intein splicing, fluorescence; inhibition, % (no concentration beside the values); actives 0.75% (n = 290,000); in the data active = inhibition above about 30%; inconclusive = no clear call, values can overlap the other calls;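 note: 0% = vehicle wells and 100% = reference inhibitor control wells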
Target sequence (P9WHJ3 whole entry, looked up): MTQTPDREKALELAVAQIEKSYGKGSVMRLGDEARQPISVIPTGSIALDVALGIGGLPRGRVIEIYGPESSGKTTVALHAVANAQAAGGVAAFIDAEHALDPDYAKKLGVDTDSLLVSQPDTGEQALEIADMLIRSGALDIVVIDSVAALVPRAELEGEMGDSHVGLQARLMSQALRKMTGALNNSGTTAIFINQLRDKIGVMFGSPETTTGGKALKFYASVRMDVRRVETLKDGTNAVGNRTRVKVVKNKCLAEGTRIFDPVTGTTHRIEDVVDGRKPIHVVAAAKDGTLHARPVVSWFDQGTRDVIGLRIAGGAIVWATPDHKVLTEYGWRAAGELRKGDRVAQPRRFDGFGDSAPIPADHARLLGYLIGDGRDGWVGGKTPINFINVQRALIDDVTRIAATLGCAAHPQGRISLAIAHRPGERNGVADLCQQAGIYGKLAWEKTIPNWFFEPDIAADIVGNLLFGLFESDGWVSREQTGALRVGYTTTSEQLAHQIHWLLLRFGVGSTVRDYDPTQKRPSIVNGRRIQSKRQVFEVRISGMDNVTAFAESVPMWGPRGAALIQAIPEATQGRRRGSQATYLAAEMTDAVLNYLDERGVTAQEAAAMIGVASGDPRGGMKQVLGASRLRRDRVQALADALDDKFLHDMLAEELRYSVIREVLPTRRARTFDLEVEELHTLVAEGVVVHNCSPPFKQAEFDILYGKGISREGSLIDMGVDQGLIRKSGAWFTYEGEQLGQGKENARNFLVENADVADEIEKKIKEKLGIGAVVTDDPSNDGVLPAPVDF
PrP UTR inh: suppresses PrP 5' UTR mRNA reporter expression | cell-based PrP 5' UTR mRNA reporter, plate reader | inhibition, % (no concentration beside the values) | actives 0.35% (n = 340,000) | AID 488862; in the data active = inhibition above about 52%; note: 0 = median of the neutral control wells
PfHsp40 yeast: restores yeast growth despite PfHsp40 toxicity; S. cerevisiae expressing PfHsp40, growth rescue, ATP luminescence; actives 0.68% (n = 340,000); growth rescue, % at 12.5 µM; in the data active = growth rescue above about 28%, passing the limit was not always enough; inconclusive = no clear call, values can overlap the other calls;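 note: yeast W303a lacking pdr1 and pdr3 grown in galactose medium; growth measured after three days at 30 °C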
SSB-PriA inh: blocks PriA binding to SSB C-terminal tail | AlphaScreen SSBct-PriA binding, biotinylated peptide | actives 0.6% (n = 430,000) | AID 1272365 | inhibition, % at 33 µM; in the data active = inhibition mostly above about 37%, no sharp cut-off; inactive = mostly below about 20%;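 note: plate controls were negative control peptide for no effect and reference peptide for full effect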
* = called active by the depositor; i = inactive; ? = inconclusive; . = no result shown; + = active, no number; ! = not confirmed by another sample. Only some compounds are listed: those with a hit (about 1.9% of all), similar ones and a draw of the others.

SMILES	BJeLR viability	PrPC TRFRET	RecA intein inh	PrP UTR inh	PfHsp40 yeast	SSB-PriA inh
CCCCCCn1c(N2CCC(C(N)=O)CC2)nc2c1c(=O)[nH]c(=O)n2C	6	6	3	-2	1	-14
COc1ccc(S(=O)(=O)Oc2cc(C)c(Cl)c(C)c2)cc1OC	.	.	.	.	.	-6
O=C1c2cccc3cccc(c23)C(=O)N1CCc1ccc(S(=O)(=O)N[C@H]2CCS(=O)(=O)C2)cc1	.	.	.	.	.	-14
CCCCCOc1ccc(Br)cc1/C(C)=N/NC1=NCCN1	81*	16	20	-40	2	.
Cc1ccc(S(=O)(=O)N[C@@H](CCCCN)C(=O)CCl)cc1	10	-7	50*	20	0	-4
CCc1ccccc1Nc1nc(-c2cccnc2)cs1	-1	6	2	-7	1	-3
CC(Sc1ccccn1)C(=O)Nc1ccc2c(c1)OCCO2 (stereo not drawn)	.	6	.	-17	0	-6
CCc1cccc(C)c1NC(=O)CON=C(C)c1cc2ccccc2o1	.	.	.	.	.	-11
Cc1ccc(C(C)NC(=O)c2cc(C)oc2C)cc1 (stereo not drawn)	-7	-8	2	-21	48*	-4
O=C(CCCNC(=O)c1ccc(Cl)cc1)OCc1cccc(Br)c1	-1	-1	-3	-15	277*	-12
CN(C)NC(=S)Nc1ccc(Cl)cc1	1	-2	.	-32	-1	-6
COc1ccc(Cl)cc1C(=O)CSc1nnnn1C1CCCC1	.	7	.	-19	32*	-42
CCC1(O)C(=O)OCc2c1cc1n(c2=O)Cc2cc3cc(O)ccc3nc2-1 (stereo not drawn)	.	-16	.	23	-1	0
COc1ccccc1-c1csc(NC(=O)c2cccc(C)c2)n1	.	.	.	.	.	-1
CC(C)CCN1C(=O)CCc2cc(NC(=O)c3ccc(C#N)cc3)ccc21	.	.	.	.	.	-3
CC(=O)C(N=Nc1nc2c([nH]1)c(=O)n(C)c(=O)n2C)=C(C)O	.	.	.	.	.	-6
Cn1c(=O)c(-c2cc(=O)[nH][nH]2)c(O)c2ccccc21	6	2	-7	-20	47*	-10
N#Cc1nc(-c2ccccc2Cl)oc1N1CCCCC1	-3	10	1	-25	6	48*
O=C(Nc1ccc(SCc2ccncc2)nn1)c1cccs1	.	.	.	.	.	-8
O=C1N=NC2=C1c1c3ccccc3c(O)n1CC2	-18	2	56*	2	1	0
Nc1nn(S(=O)(=O)c2cccc3nsnc23)cc1-c1ccc(Br)cc1	5	-11	-5	-18	0	42*
COc1ccc(C2CC(c3cccs3)=NN2C(=O)c2ccccc2)cc1OC (stereo not drawn)	2	-11	1	-4	1	5
O=C(CN1CCC(Cn2cnc3ccccc32)CC1)N1CCC(Cc2ccccc2)CC1	.	.	.	.	.	0
COC(=O)c1ccc2c(c1)C(C)(C)C(/C=C/c1ccc(O)cc1)=[N+]2C	29	5	0	-32	-1	8
O=C(O)c1ccccc1NS(=O)(=O)c1ccc(NN=Cc2ccc(O)c(O)c2)c([N+](=O)[O-])c1	.	.	.	.	.	44*
SMILES	BJeLR viability	PrPC TRFRET	RecA intein inh	PrP UTR inh	PfHsp40 yeast	SSB-PriA inh
COc1ccc(S(=O)(=O)Nc2cc(Sc3ncn[nH]3)c(O)c3ccccc23)cc1	.	57*	.	.	.	.
COc1ccc(Nc2nc(Nc3ccc4c(c3)OCO4)nc(N3CCOCC3)n2)cc1	.	.	.	.	.	38*
CCN(CC)N=Nc1[nH]nc2nc(C)cc(C)c12	-10	0	1	-8	45*	-22
CN(C)NC(=S)Nc1ccc2nc(-c3ccccn3)c(-c3ccccn3)nc2c1	3	-12	-3	-12	-2	79*
COc1ccc2cc(C(N)=O)c(=NNC(=O)c3ccco3)oc2c1	.	.	.	.	.	-1
CCOC(=O)c1c(NC(=O)c2noc(C)c2[N+](=O)[O-])sc(C(C)=O)c1C	-6	12	-2	14	0	59*
c1ccc(CNc2nc3ccccc3n3cnnc23)cc1	1	-2	2	-39	0	104*
Cc1cc(S(=O)(=O)Nc2c(C)ccc3nsnc23)ccc1F	.	-5	4	-11	1	-10
COc1cc(/C=C/c2cc[n+](C)cc2)ccc1OCC(=O)Nc1ccc(Cl)c(Cl)c1	5	-28	40*	-4	0	6
COC(=O)c1sc(-c2ccc(C(C)(C)C)cc2)cc1NC(=O)COCC(=O)O	0	-6	7	-58	33*	16
O=C(O)c1cccc2c1Cc1cc([N+](=O)[O-])ccc1-2	.	-16	.	-20	118*	5
CCCn1c(SCC(=O)N2CCN(C(=O)c3ccco3)CC2)nc2ccccc2c1=O	6	-10	1	-25	74*	-1
COc1cc(/C=N/NC(=O)c2cnccn2)cc(OC)c1OC	8	-8	-7	-19	66*	.
Brc1ccc(Oc2ccc(Br)cc2Br)c(Br)c1	.	-1	.	-17	0	-9
Cc1cc(CNC(=O)COC(=O)c2ccc(Cl)c(N)c2)cc(C)c1O	-3	5	-4	-14	105*	-5
Cn1cccc1-c1noc(CNC(=O)Cn2c(=O)oc3ccccc32)n1	.	.	.	.	.	3
Nc1nc2c(s1)-c1cccc3cccc-2c13	.	.	.	.	.	66*
Oc1c(C(Nc2ccccn2)c2ccccn2)ccc2cccnc12 (stereo not drawn)	10	15	4	19	63*	-13
COc1ccc(/C=C/C(=O)N2CCN(C)CC2)cc1Br	.	.	.	.	.	2
CN(c1ccccc1)S(=O)(=O)c1ccc(C(=O)Nc2nc(-c3ccccn3)cs2)cc1	.	.	.	.	.	52*
O=C(O)CCS(=O)(=O)c1nc(-c2cccs2)cc(C(F)(F)F)n1	5	0	25	.	-1	-4
CCCCc1ccc(NC(=O)C[C@@H]2Nc3ccccc3NC2=O)cc1	.	.	.	.	.	8
O=c1c(Cl)c(Cl)cnn1Cc1ccc(F)cc1	-6	0	35*	3	0	-33
CCn1cc(C(=O)N2CCc3cnc(N4CCOCC4)nc3C2)c(=O)c2ccc(C)nc21	.	.	.	.	.	-5
CCOc1ccc(C=Nc2cccc3ncccc23)cc1	-8	-5	-4	-14	0	77*
SMILES	BJeLR viability	PrPC TRFRET	RecA intein inh	PrP UTR inh	PfHsp40 yeast	SSB-PriA inh
C=CC[C@@H](Cc1ccc(F)cc1)C(=O)OC[C@H]1CCCN1C(=O)[C@@H](CC=C)CC(=O)N[C@@H](CO)Cc1ccccc1	.	-1	.	-6	32*	-5
Cc1ccccc1OCCN1CCC(Cc2ccccc2)CC1	4	1	3	-14	59*	-2
Cc1cc(O)c(C(=O)/C=C/c2cccc([N+](=O)[O-])c2)c(=O)o1	9	-2	-1	-27	9	-5
Cc1cc(C=O)c(C)n1-c1ccc(NC2CCCC2)c([N+](=O)[O-])c1	-5	3	5	-7	0	68*
COc1ccc(CNC(=O)NCc2cc(C3CC3)n(C3CCCC3)n2)cc1OC	.	.	.	.	.	-14
CC1=NN(c2ccc(C(F)(F)F)cn2)C(=O)C1	11	7	-2	-18	2	45*
CCN1CCN(c2oc(COc3ccc(C)cc3)nc2C#N)CC1	.	.	.	.	.	51
CN(C)CCCNC(=O)c1ccc(-c2cc(O)c3ncccc3c2)cc1	.	-36	.	-12	-1	83*
O=C(O)c1cc(Cl)ccn1	.	.	.	.	.	68*
